Compound activity as filed in PubChem BioAssay.
PAFAH1B3 FP inh = inhibitors of human PAFAH1B3; Q15102; recombinant PAFAH1B3, FP-rhodamine probe, fluorescence polarization; inhibition, % at 3.39 µM; actives 0.28% (n = 340,000); AID 492972;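 active = inhibition above the screen-wide average of all tested compounds plus 3 SD, cut at about 25% in these data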
Target sequence (Q15102 whole entry, looked up): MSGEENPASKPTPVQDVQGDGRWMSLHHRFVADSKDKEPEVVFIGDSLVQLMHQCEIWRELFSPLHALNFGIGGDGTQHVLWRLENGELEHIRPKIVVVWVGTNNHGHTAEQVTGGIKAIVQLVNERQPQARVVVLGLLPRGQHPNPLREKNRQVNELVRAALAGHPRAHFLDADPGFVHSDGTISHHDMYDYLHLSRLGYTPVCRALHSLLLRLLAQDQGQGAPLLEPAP
pPAFAH FP inh = pPAFAH (human) enzyme inhibition | Q13093 | recombinant pPAFAH, FP-rhodamine probe fluorescence polarization | inhibition, % at 3.39 µM | actives 1.5% (n = 330,000);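 active = inhibition above the mean inhibition across the screen plus 3 SD, cut at about 25% in these data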;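 also: inhibitors block binding of the rhodamine activity-based probe so polarization drops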
TCR-CD3 inh = human TCR-CD3 binding inhibition; TAMRA-labeled TCR probe fluorescence, biochemical; inhibition, % at 9.4 µM; actives 0.37% (n = 360,000); in the data active = inhibition above about 19%;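 also: recombinant mutant TCR 2C K166C tagged with TAMRA read by polarization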
PAFAH1B2 FP inh = PAFAH1B2 (human) inhibition; P68402; recombinant PAFAH1B2, FP-rhodamine activity probe, fluorescence polarization; inhibition, % at 3.39 µM; actives 1.2% (n = 340,000);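 active = inhibition above the mean of all tested compounds plus 3 SD, cut at about 24% in these data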
Target sequence (P68402 whole entry, looked up): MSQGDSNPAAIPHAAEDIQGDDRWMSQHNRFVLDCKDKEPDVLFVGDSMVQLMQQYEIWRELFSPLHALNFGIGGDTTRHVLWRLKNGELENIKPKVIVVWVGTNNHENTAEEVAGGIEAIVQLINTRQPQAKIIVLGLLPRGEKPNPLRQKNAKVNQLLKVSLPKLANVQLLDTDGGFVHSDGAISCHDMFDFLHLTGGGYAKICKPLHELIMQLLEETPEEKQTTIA
PAFAH2 inh = PAFAH2 (human) inhibition; Q99487; recombinant PAFAH2, FP-rhodamine activity probe, fluorescence polarization; inhibition, % at 3.39 µM; actives 0.99% (n = 340,000);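 active = inhibition above the mean over all tested compounds plus 3 SD, cut at about 30% in these data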;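 also: inhibitors block probe labeling of enzyme so polarization drops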
PAFAH2 confirm = PAFAH2 (human) inhibition, confirmed | shares compounds with PAFAH2 inh | recombinant PAFAH2, FP-rhodamine activity probe, fluorescence polarization | inhibition, % at 3.39 µM | actives 65% (n = 2,300) | AID 493030;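 active = mean inhibition over three repeats above a set limit taken from the earlier primary screen, cut at about 30% in these data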;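 also: inhibitor blocks binding of rhodamine activity probe so polarization falls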
Of the large screens only hits and unclear results are named; the others gave an inactive call (follow-up assays come after a bar, where shown). Rows were chosen to be rich in hits. Some 2.7% of all compounds tested hit in one or more screens of this group.

NS(=O)(=O)c1ccc(CNC(=O)c2ccccc2SCC(=O)N2CCCC2)cc1	none
CC1CC1C(=O)OCC(=O)Nc1cccc(Br)c1 (stereo unspecified)	PAFAH2 inh 88 (no result: pPAFAH FP inh) | PAFAH2 confirm 85
N#Cc1ccc(C(=O)NCC2CCN(C(=O)C(=O)c3cccs3)CC2)cc1	none (no result: PAFAH1B3 FP inh, pPAFAH FP inh, PAFAH1B2 FP inh, PAFAH2 inh)
O=C(NC(=S)Nc1ccccc1[N+](=O)[O-])c1ccco1	none
Cc1sc2nc(-c3ccccc3)oc(=O)c2c1C	PAFAH2 inh 81 | PAFAH2 confirm 65
Cc1cnc(C(=O)OCC(=O)Nc2ncc(Cl)cc2Cl)cn1	none
C=CCn1c(O)c(N=NC(=O)c2ccccc2NS(=O)(=O)c2cccs2)c2ccccc21	PAFAH2 inh 37 | PAFAH2 confirm inactive
CC1CCN(C(=O)COC(=O)c2ccc3c(c2)OCO3)CC1	PAFAH2 inh 39 | PAFAH2 confirm inactive
COc1ccc(Br)c(C(=O)OCC(=O)NC2CCCCCC2)c1	PAFAH2 inh 77 | PAFAH2 confirm 60
CC(OC(=O)/C=C/c1ccco1)C(=O)NC1CCCCC1 (stereo unspecified)	none (no result: PAFAH1B3 FP inh, pPAFAH FP inh, PAFAH1B2 FP inh, PAFAH2 inh)
Cc1ccc(S(=O)(=O)c2c(N)n(CCCO)c3nc4ccccc4nc23)cc1	none
CCCCCCC(=O)Nc1c(O)c2ccccc2[nH]c1=O	PAFAH2 inh 42 | PAFAH2 confirm inactive
Cc1cc(S(=O)(=O)N2CCN=C2c2ccccc2)c(C)cc1Cl	none
CCn1cc(C(=O)OCC(=O)Nc2c(C)cccc2C)c(=O)c2ccc(C)nc21	none
Cc1ccc(S(=O)(=O)N2CCC(=O)N([C@H](CO)Cc3ccccc3)CC2)cc1	none (no result: PAFAH1B3 FP inh, pPAFAH FP inh, PAFAH1B2 FP inh, PAFAH2 inh)
CC(=O)c1cccc(NC(=O)COC(=O)c2cccc(N3C(=O)c4ccccc4C3=O)c2)c1	PAFAH2 inh 52 | PAFAH2 confirm 46
COc1ccc(/C=C/C(=O)OCC(=O)Nc2ccc3c(c2)OCO3)cc1	PAFAH2 inh 70 | PAFAH2 confirm 69
Cc1ccc(S(=O)(=O)N2CCCCC2)cc1NC(=O)COC(=O)C1CC2C=CC1C2 (stereo unspecified)	none
O=C(COC(=O)C12CC3CC(CC(C3)C1)C2)Nc1ncc(Cl)cc1Cl	PAFAH2 inh 43 | PAFAH2 confirm inactive
N=C1S/C(=C\c2ccc(-c3cccc(Cl)c3)o2)C(=O)N1c1nccs1	PAFAH2 inh 45 | PAFAH2 confirm inactive
COc1cc(C(=O)OCC(=O)Nc2cccc(S(=O)(=O)N3CCOCC3)c2)ccc1OCC(C)C	PAFAH2 inh 46 | PAFAH2 confirm 44
O=[N+]([O-])c1cccc(S(=O)(=O)Nc2nc3ccccc3nc2Nc2cccc(S(=O)(=O)N3CCCCC3)c2)c1	PAFAH2 inh 45 (no result: pPAFAH FP inh) | PAFAH2 confirm inactive
CN(C(=O)COC(=O)c1ccc(Cl)c(S(=O)(=O)N2CCCCC2)c1)C1(C#N)CCCCC1	PAFAH2 inh 30 | PAFAH2 confirm inactive
CCS(=O)c1ccccc1C(=O)OCC(=O)Nc1cccc(S(=O)(=O)N2CCCCC2)c1 (stereo unspecified)	PAFAH2 inh 59 | PAFAH2 confirm 53
CN1C2CCC1CC(NC(=O)c1cccc(C(F)(F)F)c1)C2 (stereo unspecified)	PAFAH2 inh 32 | PAFAH2 confirm inactive
O=C(O)CCCCCN1C(=O)/C(=C\c2ccc(-c3ccc(Cl)cc3)o2)SC1=S	none
O=C(CSc1ccccc1)Nc1ccccc1N1CCOCC1	none
Cc1ccc(S(=O)(=O)Nc2nnc(CC(C)(C)C)s2)cc1	none
Cc1cc(C(=O)OCC(=O)Nc2cc(Cl)ccc2C)c(C)o1	none
O=C(COC(=O)c1cccc(S(=O)(=O)N2CCCC2)c1)Nc1ccccc1C(F)(F)F	PAFAH2 inh 45 (no result: pPAFAH FP inh) | PAFAH2 confirm 40
C=CCNC(=O)COC(=O)c1ccc(C)c(NC(=O)c2ccco2)c1	PAFAH2 inh 36 | PAFAH2 confirm 30
O=C(COC(=O)c1ccco1)Nc1cccc(Br)c1	PAFAH2 inh 91 | PAFAH2 confirm 68
CCOC(=O)c1cc(C)n(Cc2ccccc2)c1C	none
CCN(CC)c1ccc(/C=N/n2c(-c3ccccc3Br)n[nH]c2=S)cc1	PAFAH2 inh 31 | PAFAH2 confirm inactive
CC(C)n1nc(C(=O)Nc2nc3ccc(S(C)(=O)=O)cc3s2)c2ccccc2c1=O	none
S=c1[nH]nc(-c2ccc(Cl)cc2)n1/N=C/c1ccco1	none
COc1ccc(NC(=O)COC(=O)c2cccc(S(=O)(=O)N(C)C)c2)cc1	PAFAH2 inh 41 (no result: pPAFAH FP inh) | PAFAH2 confirm inactive
O=C(COC(=O)C1C2CC3OC(=O)C1C3C2)Nc1ccc(Cl)cc1 (stereo unspecified)	PAFAH2 inh 84 | PAFAH2 confirm 74
Cc1ccsc1C(=O)OCC(=O)NCCC1=CCCCC1	PAFAH2 inh 32 | PAFAH2 confirm inactive
O=C(COC(=O)c1ccccc1)NCCC1=CCCCC1	PAFAH2 inh 35 | PAFAH2 confirm 31
O=C(COC(=O)c1ccc(S(=O)(=O)N2CCOCC2)cc1)NC1CCCC1	none
CC(=O)N1CCN(S(=O)(=O)c2cccc(C(=O)OCC(=O)Nc3c(Cl)cccc3C(F)(F)F)c2)CC1	PAFAH2 inh 44 (no result: pPAFAH FP inh) | PAFAH2 confirm 32
O=C(COC(=O)c1ccco1)Nc1ccc2c(c1)OCO2	PAFAH2 inh 63 | PAFAH2 confirm 66
COc1cc(CN2CCCC(C(=O)c3ccccc3SC)C2)cc(OC)c1 (stereo unspecified)	none
CCc1ccc(NC(=O)CSc2nc3ccccc3c(=O)n2CCCC(=O)NCCCN2CCOCC2)cc1	PAFAH2 inh 196 | PAFAH2 confirm inactive
NC(=S)NN=C1C=CCCC1	none (no result: pPAFAH FP inh)
COc1ccc(CCNC(=O)CC(C)(C)CC2=NS(=O)(=O)c3ccccc3N2)cc1OC	none
Cc1ccc(C(=O)OCC(=O)Nc2cc(S(C)(=O)=O)ccc2Cl)cc1S(=O)(=O)N1CCCCC1	PAFAH2 inh 64 | PAFAH2 confirm 54
NS(=O)(=O)c1cccc(NC(=O)COC(=O)c2ccccc2SCC(=O)N2CCCC2)c1	PAFAH2 inh 40 | PAFAH2 confirm 36
COc1ccc(C2CC(c3ccccc3)=NN2C(=O)COC(=O)c2cc(S(=O)(=O)N3CCOCC3)ccc2F)cc1 (stereo unspecified)	PAFAH2 inh 48 | PAFAH2 confirm 51
O=C1C=CC(=O)C(CNc2ccc(C(=O)OCc3ccccc3)cc2)=C1	PAFAH2 inh 59 (no result: pPAFAH FP inh) | PAFAH2 confirm 37
CC(=O)N1CCN(S(=O)(=O)c2cccc(C(=O)OCC(=O)NC(=O)c3cccn3C)c2)CC1	PAFAH2 inh 35 | PAFAH2 confirm 32
Cc1onc(-c2ccccc2)c1NC(=O)OC(C)c1cccnc1 (stereo unspecified)	none (no result: PAFAH1B3 FP inh, pPAFAH FP inh, PAFAH1B2 FP inh, PAFAH2 inh)
Cc1ccc2nc(-c3ccccc3C)oc(=O)c2c1	PAFAH2 inh 65 | PAFAH2 confirm 45
Cc1c(C(c2ccccc2O)c2c(C)n(C)n(-c3ccccc3)c2=O)c(=O)n(-c2ccccc2)n1C	none
